# LASV entry inh: Lassa virus entry inhibition. Potency, µM (series often up to 37.9 µM), for inactives: top-dose activity change, negative = inhibition, actives largely listed as inhibitors. 300,000 compounds, 1.2% hits. Lassa virus pseudotype entry inhibition, cell reporter; calls by dose curve; tested in HEK293 cells; note: potency is the fitted concentration of half-maximal effect; % is set by controls: 0 for no effect and ±100 for the full control effect; nearly all actives have a fitted effect of over 50% in size
# Shiga inhibitor: Shiga toxin inhibition; AID 2315; 290,000 compounds, 9.2% hits; inhibition, % at 38.7 µM; Vero cells, Shiga toxin protein synthesis inhibition reporter; in the data active = inhibition mostly above about 28%, no sharp cut-off; inactive = mostly below about 43%; note: 0% is about no effect
# MARV entry inh: Marburg virus entry inhibition; Potency, µM (top dose mostly 37.8 µM), without a hit: at the highest dose activity change, negative = inhibition, hits mostly inhibitors; Marburg virus pseudotyped entry inhibition, cell reporter; 300,000 compounds, 1.8% hits; calls by dose curve; tested in HEK293 cells; note: potency is the fitted concentration of half-maximal effect; % is set by controls: 0 for no effect and ±100 for the full control effect
# CHX counter: affects cycloheximide protein synthesis inhibition readout, counter-screen; cell reporter, cycloheximide protein synthesis inhibition counterscreen; 300,000 compounds, 12% hits; AID 2314; max response, %; in the data active = max response mostly above about 13%, no sharp cut-off; inactive = mostly below about 14%; note: read at 38.3 µM for the half of the compounds with a filed dose; 0% is about no effect
# Pf growth 48h: P. falciparum growth inhibition at 48 hours (one generation) | P. falciparum luciferase growth in erythrocytes, 48 h | Potency, µM (series often up to 28.7 µM), inactives show at the highest dose activity change, negative = inhibition, most hits filed as inhibitors | 310,000 compounds, 5.9% hits | AID 504832; note: potency is the fitted concentration of half-maximal effect; % is set by controls: 0 for no effect and ±100 for the full control effect
#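 Read-out is firefly luciferase luminescence from an integrated reporter in P. falciparum, so falling signal marks reduced parasite growth. Infected erythrocytes were at 2% hematocrit and 0.1% parasitemia (final) in Albumax-supplemented RPMI 1640.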
# Pf growth 96h: P. falciparum growth inhibition at 96 hours | P. falciparum luciferase reporter growth, 96 h | Potency, µM (series often up to 28.7 µM), for inactives: at the highest dose activity change, negative = inhibition, usual class: inhibitors | 320,000 compounds, 6.9% hits | AID 504834; note: potency is the fitted concentration of half-maximal effect; % is set by controls: 0 for no effect and ±100 for the full control effect
#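 Two parasite generations (96 h, 37 C, 5% CO2) of compound exposure in infected erythrocytes (0.05% parasitemia, 2% hematocrit). Luciferase-reporter P. falciparum; decreased luminescence indicates inhibited growth, aimed at apicoplast-acting delayed death.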
# * marks the source's active call; other numbers are inactive results; ? = inconclusive; . = no result given; + = active, no number; ! = not active in a repeat; [ ] = remark or other dose. Hits are enriched below; roughly 19% of the tested compounds scored in any of these assays. Unless noted, calls come from the whole dose curve; as a rule, active = well fitted inhibition curve with a large enough effect; inconclusive = small, poorly fitted or top-dose-only effect, or another doubt; inactive = no such curve, though single readings can be large or run the other way.
SMILES,LASV entry inh,Shiga inhibitor,MARV entry inh,CHX counter,Pf growth 48h,Pf growth 96h
COc1cc(CN2CCNC(=O)C2CC(=O)NC2CCC2)cc(OC)c1 (stereo unspecified),.,-3,.,-2,9%,?
CCOc1ccc(/C=N/NC(=O)c2cc(-c3ccco3)nc3ccccc23)cc1,-21%,103*,?,47*,-17%,5%
CCS(=O)(=O)Nc1cccc(C(=C2CCCCC2)c2cnc[nH]2)c1,?,.,?,.,12µM*,?
CCC(C)NC(=O)CSc1nc2ccsc2c(=O)n1NC(=O)c1ccccc1 (stereo unspecified),2%,33,?,28,.,8.3µM*
O=C(/C=C/c1cccc([N+](=O)[O-])c1)N1CCN(Cc2ccc3c(c2)OCO3)CC1,-1%,-13,5%,-2,-2%,24%
O=C(Nc1ccc(Oc2ccc(NC(=O)c3ccco3)c(NC(=O)c3ccco3)c2)cc1)c1ccco1,9%,15,?,9,?,-30%
Cc1ccccc1N=C1c2cc([N+](=O)[O-])ccc2-c2ncccc21,11%,-3,-9%,6,3%,?
O=Cc1ccc(OCC(=O)N2CCc3ccccc32)c(Br)c1,-3%,.,-2%,.,-23%,-1%
CCOC(=O)[C@H](CCc1ccccc1)N[C@@H](C)C(=O)N1CCC[C@H]1C(=O)O,6%,-18,-13%,-1,-26%,6µM*!
O=C(NNc1nc(-c2ccc(Cl)cc2)cs1)c1ccco1,?,41*,?,39*,12µM*,?
COc1cccc(CNn2c(-c3cccc(C)c3)nc3ccccc3c2=O)c1O,0%,34,-16%,-2,?,?
Cc1ccc(C(C)C)c(OCc2ccc(-c3nnco3)cc2)c1,-21%,60,?,12,-18%,.
Cc1ccc(C)c(C(=O)OCC(=O)Nc2cccc(S(=O)(=O)N3CCCCC3)c2)c1,.,.,.,.,10µM*,10µM*
COc1ccc(CNC(=O)C/C(C)=N/NC(=O)c2cc(OC)cc(OC)c2)cc1,.,-7,.,-3,31%,25%
COc1ccccc1NC(=O)Cn1nnc(-c2ccccc2NC(=O)c2cc3ccccc3oc2=O)n1,12%,80*,?,39*,42%,64%
C[C@@H](C(=O)Nc1cccnc1)n1c(=O)[nH]c2ccccc2c1=O,.,-6,.,-1,12µM*,?
COc1ccc(OCC#CCN2CCC(C)CC2)cc1,0%,30,3%[46.1 µM],8,8%,?
CCOCCCNC(=S)NCCCNc1nc2c(C)cc(C)cc2cc1C#N,.,17,.,5,?,-21%
CCOC(=O)CSc1nc2cc(C(F)(F)F)cnc2n1C,.,0,.,0,0%,12%
CCN(CC)CCCNC(=O)/C(=C\c1cccn1C)NC(=O)c1cccs1,-11%,3,-2%,-1,-20%,23%
C=CCOc1ccccc1CN1CCC(Oc2ccc(C(=O)N3CCCCC3)cc2)CC1,-17%,-2,3.2µM*,-3,37%,10µM*
c1ccc(-c2nc(NCc3ccco3)c3oc4ccccc4c3n2)cc1,4%,2,1%,13,?,?
CCN(CC(=O)Nc1cccc(OC)c1)C(=O)c1ccncc1,9%,6,4%[46.1 µM],-4,3%,7%
COc1ccc(-n2c(C)cc(/C=C3\SC(=S)N(Cc4ccco4)C3=O)c2C)cc1,-2%,-5,4%,-2,?,-2%
O=C(N=C1c2ccccc2CN1c1cccc(Cl)c1)c1cccnc1,12%,26*,?,34*,66%,-40%
SMILES,LASV entry inh,Shiga inhibitor,MARV entry inh,CHX counter,Pf growth 48h,Pf growth 96h
CCCCCOc1ccc(NC2=CC(=O)CCC2)cc1,?,42,2%,4,13µM*,?
Cc1ccc(C(C)NC(=O)c2cccs2)cc1 (stereo unspecified),3%[46.1 µM],.,?,.,.,.
CCOC(=O)c1nn(C23CC4CC(CC(C4)C2)C3)c2c1C(=O)N(c1ccc(C)cc1)C2=O,12%,-15,4%,-1,0%,3%
N#CCCN/N=C(/Cc1nc2ccccc2[nH]1)c1ccc(Cl)cc1,.,67*,-4%,30*,?,.
CCCn1cc(C(=O)O)cn1,7%[46.1 µM],14,12%[46.1 µM],6,17%,3%
COc1ccc(-n2nc3ccc(N)cc3n2)cc1Cl,.,.,.,28*,57%,29%
Cc1ccc(NC2=NC3(CCCCC3)N=C(N)N2)c(C)c1,6%,-12,3%,-3,?,8.3µM*
CCc1cc2c(=O)c(-c3nc4ccccc4n3C)coc2c(CN2CCCCC2)c1O,.,6,.,0,-19%,2.9µM*
CNC(=O)CCCN1C(=O)c2ccccc2Sc2ncccc21,.,-5,.,-1,.,-20%
CN(C)C(=O)Nc1ccccc1,0%[46.1 µM],88*!,4%[46.1 µM],41*!,20%,-26%
COc1ccccc1N(C)S(=O)(=O)c1ccc(C(=O)OC(C)C(=O)NCc2ccc3c(c2)OCO3)cc1 (stereo unspecified),.,-3,.,-3,?,-14%
COc1ccc(NC(=O)COC(=O)c2cc([N+](=O)[O-])ccc2N2CCOCC2)cc1,-8%,-8,?,-2,89%,-1%
O=C(COc1ccc(Br)cc1CO)Nc1ccccc1,16%,159,0%,27*,18%,67%
COc1ccc(C(=O)/C=C/Nc2cccc(C)n2)cc1OC,?,+,?,65*,-35%,153%
Cc1nc(-c2ccc(NC(=O)Cc3ccccc3)cc2)cs1,?,87*,?,43*,72%,-2%
Cc1noc(C(=O)Nc2ccc(F)c(Cl)c2)c1Cl,19%,30*,11%[46.1 µM],29*,65%,233%
O=C(O)CC1Sc2nc3ccccc3n2C1=O (stereo unspecified),-4%,-15,4%,-4,.,21%
CCC(C)NC(=O)c1ccc(CSCc2ccccc2Cl)o1 (stereo unspecified),?,29,?,23*,7.4µM*,18%
CC(C)(C)OC(=O)N1CCC(C(=O)N2CCCCCC2)CC1,7%,13,-10%,-2,1%,12µM*
COc1ccc(C(O)C(CN2CCOCC2)c2ccccc2)cc1F (stereo unspecified),-2%,9,6%,2,6.6µM*,?
Cn1/c(=N\NC(=O)c2ccccc2Cl)sc2ccccc21,-13%,75*,?,31*,178%,?
Cc1ccccc1NC(=O)Cc1nc(COC(=O)c2cccc(O)c2)cs1,.,.,.,.,?,-48%
Cc1c(C(=O)N2CCCC2)nnn1-c1nonc1N,-4%,-7,1%,-3,9%,.
COc1ccc(CNc2nc3ccc(C)cc3s2)c(OC)c1OC,.,41*,.,15*,?,1%
CCOC(=O)c1sc(NC(=O)C2CC2)cc1C,.,38*,.,15*,?,?

# Screening results (PubChem)
